The supplement of paper PMC11732987, “Enantioselective OTUD7B fragment discovery through chemoproteomics screening and high-throughput optimisation” (Communications Chemistry, 2025)

Tests used:
Assay in all cases: log2 ratio of Biotin-Ahx-Ub-VS probe labelling (fragment/DMSO); higher = less target engagement (more negative = stronger competition), active = hit call of the paper (q ≤ 0.05, log2 ratio ≤ -1)
Details in all cases: compound concentration: 200 uM; treatment time: 3 h
[1] = biological target: USP34 (UniProt Q70CQ2)
Chain of USP34 (Q70CQ2 whole entry, the tested form may be a part): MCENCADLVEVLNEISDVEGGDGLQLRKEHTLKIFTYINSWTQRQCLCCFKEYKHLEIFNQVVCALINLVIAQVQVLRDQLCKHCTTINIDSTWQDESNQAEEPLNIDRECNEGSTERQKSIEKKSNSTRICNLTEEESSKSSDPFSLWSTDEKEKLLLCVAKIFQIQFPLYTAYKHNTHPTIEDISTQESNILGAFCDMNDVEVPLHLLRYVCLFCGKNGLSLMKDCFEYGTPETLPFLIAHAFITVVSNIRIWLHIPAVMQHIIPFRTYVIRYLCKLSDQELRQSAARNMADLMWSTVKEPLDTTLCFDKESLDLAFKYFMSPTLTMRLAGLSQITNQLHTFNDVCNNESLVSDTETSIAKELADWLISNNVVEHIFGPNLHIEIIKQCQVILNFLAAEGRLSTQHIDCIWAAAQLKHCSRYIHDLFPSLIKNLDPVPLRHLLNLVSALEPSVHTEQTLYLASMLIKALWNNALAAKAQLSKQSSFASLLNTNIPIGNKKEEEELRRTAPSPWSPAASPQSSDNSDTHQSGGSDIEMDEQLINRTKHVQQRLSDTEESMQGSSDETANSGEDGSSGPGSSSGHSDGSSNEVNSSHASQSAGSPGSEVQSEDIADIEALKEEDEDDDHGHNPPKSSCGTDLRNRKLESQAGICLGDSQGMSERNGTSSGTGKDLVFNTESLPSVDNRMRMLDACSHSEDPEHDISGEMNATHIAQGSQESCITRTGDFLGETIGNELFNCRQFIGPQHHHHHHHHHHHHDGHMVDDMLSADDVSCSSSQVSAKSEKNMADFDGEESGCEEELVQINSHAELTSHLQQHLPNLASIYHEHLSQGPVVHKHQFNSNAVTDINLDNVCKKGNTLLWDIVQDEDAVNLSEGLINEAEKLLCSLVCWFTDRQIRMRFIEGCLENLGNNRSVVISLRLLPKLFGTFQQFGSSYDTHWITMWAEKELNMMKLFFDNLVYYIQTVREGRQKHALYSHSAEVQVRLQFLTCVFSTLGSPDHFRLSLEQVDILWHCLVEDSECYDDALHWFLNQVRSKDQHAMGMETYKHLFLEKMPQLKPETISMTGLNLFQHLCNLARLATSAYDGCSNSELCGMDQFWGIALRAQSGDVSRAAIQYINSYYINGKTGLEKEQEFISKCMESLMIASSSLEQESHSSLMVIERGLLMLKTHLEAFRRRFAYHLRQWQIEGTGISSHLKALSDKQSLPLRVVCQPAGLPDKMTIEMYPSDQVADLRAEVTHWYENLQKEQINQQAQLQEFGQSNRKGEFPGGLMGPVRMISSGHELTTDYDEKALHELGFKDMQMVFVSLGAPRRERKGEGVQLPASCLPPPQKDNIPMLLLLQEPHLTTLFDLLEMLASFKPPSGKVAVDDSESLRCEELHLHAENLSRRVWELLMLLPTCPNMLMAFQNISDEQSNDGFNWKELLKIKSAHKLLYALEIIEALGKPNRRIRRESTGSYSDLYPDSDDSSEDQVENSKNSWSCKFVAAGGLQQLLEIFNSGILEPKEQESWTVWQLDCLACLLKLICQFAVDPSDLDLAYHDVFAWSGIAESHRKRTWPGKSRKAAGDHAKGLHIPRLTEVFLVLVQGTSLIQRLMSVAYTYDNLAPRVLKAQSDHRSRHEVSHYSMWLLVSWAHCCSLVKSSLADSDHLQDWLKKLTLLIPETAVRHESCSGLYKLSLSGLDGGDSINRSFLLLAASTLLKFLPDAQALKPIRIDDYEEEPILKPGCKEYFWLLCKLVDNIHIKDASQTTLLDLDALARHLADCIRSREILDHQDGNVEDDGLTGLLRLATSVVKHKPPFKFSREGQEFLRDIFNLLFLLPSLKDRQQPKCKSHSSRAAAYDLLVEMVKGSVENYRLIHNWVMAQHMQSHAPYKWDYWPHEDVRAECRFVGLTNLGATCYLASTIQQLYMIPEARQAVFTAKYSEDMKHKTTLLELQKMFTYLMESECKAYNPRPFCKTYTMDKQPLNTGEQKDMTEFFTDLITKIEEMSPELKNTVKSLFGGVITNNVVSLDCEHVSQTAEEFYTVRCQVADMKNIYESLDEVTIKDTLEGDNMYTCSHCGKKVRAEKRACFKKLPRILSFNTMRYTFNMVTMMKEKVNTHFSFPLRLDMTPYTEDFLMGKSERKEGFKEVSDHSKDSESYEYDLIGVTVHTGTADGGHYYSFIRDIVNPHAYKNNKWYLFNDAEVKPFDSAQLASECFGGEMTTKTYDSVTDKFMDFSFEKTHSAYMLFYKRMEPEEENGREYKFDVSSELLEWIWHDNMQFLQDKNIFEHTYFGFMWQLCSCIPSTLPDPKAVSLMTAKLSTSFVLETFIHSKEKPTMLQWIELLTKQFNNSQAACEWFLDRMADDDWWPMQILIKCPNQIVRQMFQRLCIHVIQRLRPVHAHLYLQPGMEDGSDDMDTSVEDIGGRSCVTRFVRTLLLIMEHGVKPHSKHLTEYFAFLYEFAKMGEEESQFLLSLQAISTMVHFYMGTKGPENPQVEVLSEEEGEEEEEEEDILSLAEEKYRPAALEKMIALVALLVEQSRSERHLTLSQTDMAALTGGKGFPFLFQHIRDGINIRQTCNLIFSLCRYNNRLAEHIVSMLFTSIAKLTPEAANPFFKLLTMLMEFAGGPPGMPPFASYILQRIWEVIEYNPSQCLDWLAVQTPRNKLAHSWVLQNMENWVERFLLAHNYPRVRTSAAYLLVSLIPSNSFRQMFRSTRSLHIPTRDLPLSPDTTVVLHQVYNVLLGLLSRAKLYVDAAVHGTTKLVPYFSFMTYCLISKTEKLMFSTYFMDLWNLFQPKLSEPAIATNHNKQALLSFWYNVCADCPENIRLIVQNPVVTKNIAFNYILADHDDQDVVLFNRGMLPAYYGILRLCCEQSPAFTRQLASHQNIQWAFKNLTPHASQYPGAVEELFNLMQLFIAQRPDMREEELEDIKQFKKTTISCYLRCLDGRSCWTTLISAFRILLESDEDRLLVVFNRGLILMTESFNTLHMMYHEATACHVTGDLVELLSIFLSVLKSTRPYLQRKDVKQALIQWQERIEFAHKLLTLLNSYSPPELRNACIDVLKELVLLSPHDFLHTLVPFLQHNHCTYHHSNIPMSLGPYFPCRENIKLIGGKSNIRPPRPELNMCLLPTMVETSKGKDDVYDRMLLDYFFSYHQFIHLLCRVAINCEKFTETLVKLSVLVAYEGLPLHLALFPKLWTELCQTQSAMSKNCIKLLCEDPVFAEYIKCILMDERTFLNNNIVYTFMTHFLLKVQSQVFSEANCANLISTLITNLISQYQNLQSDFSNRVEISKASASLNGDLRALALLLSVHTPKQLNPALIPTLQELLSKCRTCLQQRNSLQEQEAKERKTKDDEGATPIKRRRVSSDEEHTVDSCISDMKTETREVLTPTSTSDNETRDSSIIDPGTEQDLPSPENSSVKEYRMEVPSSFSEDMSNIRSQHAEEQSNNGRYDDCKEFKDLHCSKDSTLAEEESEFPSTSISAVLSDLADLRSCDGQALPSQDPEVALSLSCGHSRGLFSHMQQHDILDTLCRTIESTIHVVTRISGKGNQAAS
Procedure, shortened: (§1)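 Triplicate samples of HEK293T lysate, 495 µg each, received fragment at 200 µM or vehicle for 3 h, followed by Biotin-Ahx-Ub-VS (0.5 µM final) for 1 h. After NeutrAvidin enrichment of labelled DUBs and LysC/trypsin digestion, peptides were run by diaPASEF LC-MS/MS. The values are average log2 fragment/vehicle ratios from global-median-normalised Spectronaut label-free quantities, tested by unpaired t-test on proteins having ≥2 unique peptides.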

[2] = biological target: T1, USP36 (UniProt Q9P275)
T1 sequence (whole entry): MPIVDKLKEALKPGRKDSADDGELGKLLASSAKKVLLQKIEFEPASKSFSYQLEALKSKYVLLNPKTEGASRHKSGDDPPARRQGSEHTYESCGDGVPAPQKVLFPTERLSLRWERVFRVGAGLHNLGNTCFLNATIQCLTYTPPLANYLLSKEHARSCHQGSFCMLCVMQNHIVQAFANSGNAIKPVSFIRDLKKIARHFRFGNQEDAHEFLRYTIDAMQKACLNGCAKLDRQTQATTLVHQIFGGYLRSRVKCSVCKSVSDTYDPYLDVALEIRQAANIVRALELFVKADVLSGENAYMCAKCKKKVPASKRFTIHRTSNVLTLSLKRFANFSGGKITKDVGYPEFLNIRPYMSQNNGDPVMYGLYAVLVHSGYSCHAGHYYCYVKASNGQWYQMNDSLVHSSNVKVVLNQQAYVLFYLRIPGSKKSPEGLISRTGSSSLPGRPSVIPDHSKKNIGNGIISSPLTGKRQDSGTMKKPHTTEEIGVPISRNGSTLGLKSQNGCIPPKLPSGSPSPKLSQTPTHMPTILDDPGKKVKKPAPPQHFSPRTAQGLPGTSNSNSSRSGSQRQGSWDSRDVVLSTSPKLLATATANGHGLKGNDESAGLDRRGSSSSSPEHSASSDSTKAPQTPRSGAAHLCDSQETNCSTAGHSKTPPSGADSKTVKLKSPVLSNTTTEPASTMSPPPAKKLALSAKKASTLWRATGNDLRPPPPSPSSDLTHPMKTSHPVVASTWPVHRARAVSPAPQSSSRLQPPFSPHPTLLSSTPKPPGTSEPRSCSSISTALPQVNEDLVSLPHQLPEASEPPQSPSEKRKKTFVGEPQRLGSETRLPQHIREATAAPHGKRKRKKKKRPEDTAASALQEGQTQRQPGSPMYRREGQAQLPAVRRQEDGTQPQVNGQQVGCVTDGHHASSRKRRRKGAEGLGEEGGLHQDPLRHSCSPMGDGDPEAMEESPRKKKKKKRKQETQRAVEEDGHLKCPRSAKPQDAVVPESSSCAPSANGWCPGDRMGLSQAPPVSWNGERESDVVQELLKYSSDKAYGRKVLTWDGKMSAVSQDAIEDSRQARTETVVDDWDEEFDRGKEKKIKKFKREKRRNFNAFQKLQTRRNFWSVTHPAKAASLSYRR
Procedure, shortened: as §1

[3] = biological target: T2, USP38 (UniProt Q8NB14)
T2 sequence (whole entry): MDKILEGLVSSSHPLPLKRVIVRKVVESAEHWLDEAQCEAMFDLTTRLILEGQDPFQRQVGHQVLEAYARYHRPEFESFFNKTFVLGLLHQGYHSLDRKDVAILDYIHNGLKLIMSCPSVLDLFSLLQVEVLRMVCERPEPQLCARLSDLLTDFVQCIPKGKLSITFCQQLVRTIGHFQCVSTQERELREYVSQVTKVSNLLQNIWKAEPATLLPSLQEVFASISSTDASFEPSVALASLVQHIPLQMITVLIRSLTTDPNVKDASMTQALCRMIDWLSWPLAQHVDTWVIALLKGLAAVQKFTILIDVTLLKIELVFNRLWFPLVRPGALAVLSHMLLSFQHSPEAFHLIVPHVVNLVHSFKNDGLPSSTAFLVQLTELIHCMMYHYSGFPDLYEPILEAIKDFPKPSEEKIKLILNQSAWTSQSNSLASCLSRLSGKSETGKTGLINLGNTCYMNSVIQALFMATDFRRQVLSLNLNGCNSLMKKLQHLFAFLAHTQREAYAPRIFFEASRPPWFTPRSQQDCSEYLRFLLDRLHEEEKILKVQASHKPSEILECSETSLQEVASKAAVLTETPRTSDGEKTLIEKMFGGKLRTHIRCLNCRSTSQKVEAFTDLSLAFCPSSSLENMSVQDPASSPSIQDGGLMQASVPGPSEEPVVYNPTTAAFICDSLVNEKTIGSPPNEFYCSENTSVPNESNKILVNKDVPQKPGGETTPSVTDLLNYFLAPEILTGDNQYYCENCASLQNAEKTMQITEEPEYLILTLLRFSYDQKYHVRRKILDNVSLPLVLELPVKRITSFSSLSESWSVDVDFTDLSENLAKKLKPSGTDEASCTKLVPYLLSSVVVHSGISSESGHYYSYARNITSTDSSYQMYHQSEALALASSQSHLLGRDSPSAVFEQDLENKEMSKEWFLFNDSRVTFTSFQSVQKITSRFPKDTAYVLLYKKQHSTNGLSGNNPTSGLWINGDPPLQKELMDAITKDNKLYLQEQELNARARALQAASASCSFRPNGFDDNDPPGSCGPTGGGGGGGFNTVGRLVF
Procedure, shortened: as §1

[4] = biological target: T3, USP39 (UniProt Q53GS9)
T3 sequence (whole entry): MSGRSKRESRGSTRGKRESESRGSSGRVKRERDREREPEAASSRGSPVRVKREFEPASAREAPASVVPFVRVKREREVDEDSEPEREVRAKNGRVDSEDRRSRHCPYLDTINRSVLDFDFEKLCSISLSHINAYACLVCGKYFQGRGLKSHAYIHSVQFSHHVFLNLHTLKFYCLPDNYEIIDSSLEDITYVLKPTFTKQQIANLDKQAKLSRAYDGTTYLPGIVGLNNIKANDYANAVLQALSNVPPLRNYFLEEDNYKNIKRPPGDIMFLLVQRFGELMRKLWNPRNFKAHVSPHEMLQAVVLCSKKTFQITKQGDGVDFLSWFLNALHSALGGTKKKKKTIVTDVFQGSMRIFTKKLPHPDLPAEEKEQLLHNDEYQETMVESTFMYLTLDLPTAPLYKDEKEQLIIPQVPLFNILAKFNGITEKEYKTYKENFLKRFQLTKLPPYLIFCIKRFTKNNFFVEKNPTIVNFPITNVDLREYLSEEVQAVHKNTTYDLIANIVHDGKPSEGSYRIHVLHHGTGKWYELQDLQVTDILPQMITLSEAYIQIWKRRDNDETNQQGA
Procedure, shortened: as §1

[5] = biological target: T4, USP4 (UniProt Q13107)
T4 sequence (whole entry): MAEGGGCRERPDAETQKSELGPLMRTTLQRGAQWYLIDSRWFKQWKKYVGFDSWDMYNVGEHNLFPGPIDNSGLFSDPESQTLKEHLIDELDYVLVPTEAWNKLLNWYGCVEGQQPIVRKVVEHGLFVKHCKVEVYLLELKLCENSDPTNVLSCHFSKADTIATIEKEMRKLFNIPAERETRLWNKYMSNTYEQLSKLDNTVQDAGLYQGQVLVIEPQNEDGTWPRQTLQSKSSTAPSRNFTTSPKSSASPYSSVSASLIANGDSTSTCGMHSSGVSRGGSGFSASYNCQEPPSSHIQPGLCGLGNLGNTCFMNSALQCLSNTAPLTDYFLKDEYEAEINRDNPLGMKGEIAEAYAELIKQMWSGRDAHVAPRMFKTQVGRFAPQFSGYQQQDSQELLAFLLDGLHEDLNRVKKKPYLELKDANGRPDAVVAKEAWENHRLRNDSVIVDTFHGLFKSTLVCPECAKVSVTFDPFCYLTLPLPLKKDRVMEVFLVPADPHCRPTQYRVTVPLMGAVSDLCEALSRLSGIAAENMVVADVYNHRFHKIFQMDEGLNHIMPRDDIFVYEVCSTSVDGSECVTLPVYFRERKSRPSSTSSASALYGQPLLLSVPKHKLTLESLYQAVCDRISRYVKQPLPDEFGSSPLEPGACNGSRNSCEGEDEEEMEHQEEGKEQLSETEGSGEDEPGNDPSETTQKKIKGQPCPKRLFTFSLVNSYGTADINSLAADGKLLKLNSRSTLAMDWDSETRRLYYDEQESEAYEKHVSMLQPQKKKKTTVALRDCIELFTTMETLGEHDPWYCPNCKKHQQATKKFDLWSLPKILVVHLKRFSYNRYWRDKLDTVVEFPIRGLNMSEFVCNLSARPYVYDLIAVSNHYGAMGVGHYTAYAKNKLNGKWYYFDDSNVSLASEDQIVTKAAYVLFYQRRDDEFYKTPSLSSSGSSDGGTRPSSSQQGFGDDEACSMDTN
Procedure, shortened: as §1

Measured: log2 ratio of Biotin-Ahx-Ub-VS probe labelling

Cl.Cn1ncc2c1CC(NC(=O)CCl)CC2 (stereo not given)
inactive: [1] 0.0665 | [2] -0.0622 | [3] 0.034 | [4] -0.0219 | [5] 0.0879
